# Data: ChEMBL document CHEMBL3988442, “University of Dundee, Small-Polar-MMV Screening Library” (2021)
# Screen size: about 48,000 compounds; about 13,000 (27%) showed an effect of 50% or more. The list shows a part of the results.
# System: Wolbachia pipientis
# Test: Anti-Wolbachia Cell-Based Screen
# Format: functional
# Parameters: scale not given: in the data most compounds retested in dose-response had high values
# Settings: 5 µM
row,Compound,Percent Effect
1,CN(CC(=O)NCCc1cc2ccccc2o1)S(C)(=O)=O,6.714%
2,Cc1nn(C)c(C)c1C1CCCN1c1ncnc2c1CCC2 (stereo not drawn),10.31%
3,Cc1ccc(NC2CCN(C(=O)c3cnn(C(C)(C)C)c3)CC2)nn1,89.59%
4,CN1CCCN(c2nccc(-c3c[nH]nc3C3CCCCC3)n2)CC1,25.46%
5,CC(C)COCC(C)NC(=O)NCc1cccc(-n2cncn2)c1 (stereo not drawn),11.71%
6,CCCC(C)NC1CCN(c2ccc(-n3ccnc3C)cc2)CC1 (stereo not drawn),-8.3%
7,COc1cccc(OCC2CCCN(C(=O)Cc3cccc(O)c3)C2)c1 (stereo not drawn),-41.73%
8,Cc1csc(N2CCCN(Cc3noc(C)n3)CC2)n1,0.2085%
9,CS(=O)(=O)NCCC(=O)NCc1cccnc1-n1cnc2ccccc21,11.61%
10,NC(=O)C1CN(C(=O)c2ccc(F)cc2)CCN1CCc1ccccc1 (stereo not drawn),127.4%
11,Cn1cccc1C(=O)NCc1cnc2n1CCN(CC1CCOCC1)C2.O=C(O)C(F)(F)F,19.82%
12,CC(C)CCNC(=O)CCc1ccnc2ccccc12,-1.133%
13,Cc1cc(C(=O)N2CCc3ncc(CN4CCCC4)n3CC2)no1.O=C(O)C(F)(F)F,-20%
14,CC(C)c1nc(C2CCCN2C(=O)CCn2cncn2)no1 (stereo not drawn),104.8%
15,COc1ccccc1C1Cn2ccnc2CN1Cc1c[nH]nc1C (stereo not drawn),158.2%
16,CCOCCn1c(=O)n(Cc2ccc(F)cc2)c2ncc(C(=O)O)cc21,0.5283%
17,COC[C@H](C)Nc1cc(C)c2ccc(SC)cc2n1,11.13%
18,Cl.Cl.Cn1cc(CN2CCc3c(CNC(=O)C4CC4)cncc3C2)cn1,-6.421%
19,CCS(=O)(=O)N1Cc2c(Cn3ccnc3)nn(C(C)C)c2C1,9.692%
20,Cc1cc(C(=O)N2C[C@@H](CN3CCOCC3)C[C@H](CO)C2)nc(C)n1,-2.252%
21,O=C(c1cnc(NCc2cccnc2)c(Cl)c1)N1CCCCC1,2.275%
22,Cc1ccc(-c2nnc(C(C)N3CCn4c(C)nnc4C3)o2)cc1 (stereo not drawn),7.305%
23,Cc1noc(C)c1S(=O)(=O)N1CCC(Oc2cnccn2)CC1,11.35%
24,CN1CCC(NC(=O)c2cc(C3CCCCC3)nc3ccccc23)CC1,113.5%
25,CSc1ccc(NCC(=O)Nc2c(C)nn(C)c2C)cc1F,-13.07%
26,CC(C)(C)n1ncc2c1CCCC2NCc1cccc2c1OCO2 (stereo not drawn),3.56%
27,COc1ccc2c(c1)C1(CCN(Cc3cnn(C)c3)CC1)N(C)CC2.O=C(O)C(F)(F)F,2.583%

row,Compound,Percent Effect
1,c1[nH]c(CC2CCCC2)nc1CN1CCCC2(CCOC2)C1 (stereo not drawn),-3.102%
2,Cc1cccc(C(=O)N2C[C@@H]3[C@H](CC(=O)NC(C)C)[C@@H]3C2)n1.O=C(O)C(F)(F)F,-21.16%
3,O=C(NC1CCC1)[C@H]1C[C@@H]2[C@@H](C1)OCCN2CC1CC1.O=C(O)C(F)(F)F,-6.466%
4,COCCCS(=O)(=O)N1CCN(C(=O)CO)CC1,-3.721%
5,CC(=O)N1CC2(CCCN(Cc3ccc(Cl)cc3)C2)Cc2ccccc21 (stereo not drawn),131.8%
6,CC(C(=O)N1CCCC1)S(=O)(=O)Cc1nc(C(C)(C)C)no1 (stereo not drawn),0.9098%
7,CC(C)n1ccnc1CN1CCCN(C(=O)COC2CCCC2)CC1,-4.301%
8,CCc1nnc2n1CCN(CC(=O)Nc1cc(C)on1)C2,-12.71%
9,CCN(CCCc1ccccc1C)S(C)(=O)=O,5.478%
10,CC(Cn1cccn1)NC(=O)NCCCN1CCc2ccccc21 (stereo not drawn),-6.742%
11,CN1CCN(C[C@H]2OC[C@@H]3CCN(Cc4ccsc4)C[C@@H]32)CC1,98.94%
12,CCC(CO)N(Cc1ccccn1)C(=O)c1ccc2c(c1)CCO2 (stereo not drawn),6.403%
13,CCOCCCC(=O)NCc1ccc(N2CCCCC2)cc1,1.636%
14,CC(=O)c1cccc(S(=O)(=O)N2CCC(c3noc(C)n3)CC2)c1,-3.648%
15,Cl.NCCC(=O)Nc1ccc(-c2ccccc2)cc1,116.3%
16,COC(=O)Cn1cccc(S(=O)(=O)N2CCC(C)CC2)c1=O,3.954%
17,Cc1ocnc1C(=O)N1CCN(Cc2ccccc2)[C@@H]2CS(=O)(=O)C[C@@H]21,-1.53%
18,CCN(CCNCc1ccc(C#N)cc1)C1CC1,-16.49%
19,COC(=O)c1ccc(N2CCN(C(=O)C(C)C)C(C)C2)cc1 (stereo not drawn),1.031%
20,Cc1ccc(CN2C[C@H](N3CCOCC3)[C@@H]3OCCC[C@@H]32)o1.O=C(O)C(F)(F)F.O=C(O)C(F)(F)F,-1.951%
21,CN1CCN(C(=O)[C@H]2C[C@H]3[C@H](CCN3Cc3nccs3)O2)CC1,108.2%
22,CC(=O)NCCCSC1CCCN(c2ccccc2Cl)C1=O (stereo not drawn),1.649%
23,O=C(Cc1ccccn1)N1CCC2(CC1)CN(CC1CC1)C(=O)CO2.O=C(O)C(F)(F)F,15%
24,CCOc1c(Cl)cc(/C=C/c2ncc(C(=O)O)s2)cc1OC,82.8%
25,Cc1ccccc1-c1cncc(C2CCN(C3CCOCC3)CC2)n1,110.9%
26,COc1cc(C(=O)NS(=O)(=O)c2cccc(C#N)c2)cc(OC)c1Br,100.1%
